# Experimental data as given in the supplement of paper PMC6555819.
# How the values were obtained:
# Assay in all cases: PBM binding z-score (relative to random genomic background probes); higher = stronger binding; sequences stand for … in GC…GCGATTGACAGCGTAGAATGAAGG
# [1] = tested on: FXR:RXRa (NR concentration 270 nM, RXRa partner concentration 90 nM)
# In short: (§1)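 For binding z-scores, the reference was random background probes on custom Agilent 4×180K protein-binding microarrays. These arrays were incubated 1 h with ligand-free nuclear receptor dimers in PBS pH 7.4, 2% milk, 0.02% Triton X-100, 1 mM DTT, 0.2 mg/mL BSA and 0.4 mg/ml salmon testes DNA. Fluorescence was scanned after antibody detection of each partner (one per run) and regression-normalized.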
# [2] = tested on: LXRa:RXRa (NR concentration 270 nM, RXRa partner concentration 90 nM)
# In short: as §1
# [3] = tested on: LXRa homodimer (NR concentration 270 nM)
# In short: as §1
# [4] = tested on: LXRb:RXRa (NR concentration 270 nM, RXRa partner concentration 90 nM)
# In short: as §1
# [5] = tested on: LXRb homodimer (NR concentration 270 nM)
# In short: as §1
# [6] = tested on: PPARa:RXRa (NR concentration 270 nM, RXRa partner concentration 90 nM)
# In short: as §1
# [7] = tested on: PPARg:RXRa (NR concentration 180 nM, RXRa partner concentration 90 nM)
# In short: as §1
# [8] = tested on: PPARg:RXRa 270nM:90nM, anti-RXR (NR concentration 270 nM, RXRa partner concentration 90 nM)
# In short: as §1
# [9] = tested on: PPARg:RXRa 30nM:10nM, anti-RXR (NR concentration 30 nM, RXRa partner concentration 10 nM)
# In short: as §1
# [10] = tested on: PPARg:RXRa 90nM:30nM, anti-RXR (NR concentration 90 nM, RXRa partner concentration 30 nM)
# In short: as §1
# [11] = tested on: PPARg:RXRa DBDmut IVT, anti-RXR (DBD mutation: RXRa K156A/R161A, NR concentration 270 nM, RXRa partner concentration 90 nM)
# In short: as §1
# [12] = tested on: PPARg:RXRa IVT, anti-PPARg (NR concentration 270 nM, RXRa partner concentration 90 nM)
# In short: as §1
# [13] = tested on: PPARg DBDmut:RXRa IVT, anti-PPARg (DBD mutation: PPARg1 K132A/R137A, NR concentration 270 nM, RXRa partner concentration 90 nM)
# In short: as §1
# [14] = tested on: PPARg DBDmut IVT, anti-PPARg (DBD mutation: PPARg1 K132A/R137A, NR concentration 270 nM)
# In short: as §1
# [15] = tested on: PPARg homodimer (NR concentration 180 nM)
# In short: as §1
# [16] = tested on: PXR:RXRa (NR concentration 270 nM, RXRa partner concentration 90 nM)
# In short: as §1
# [17] = tested on: PXR homodimer (NR concentration 270 nM)
# In short: as §1
# [18] = tested on: RARa:RXR (NR concentration 270 nM, RXRa partner concentration 90 nM)
# In short: as §1
# [19] = tested on: RARa homodimer (NR concentration 270 nM)
# In short: as §1
# [20] = tested on: RARb:RXRa (NR concentration 270 nM, RXRa partner concentration 90 nM)
# In short: as §1
Sequence,PBM binding z-score [1],PBM binding z-score [2],PBM binding z-score [3],PBM binding z-score [4],PBM binding z-score [5],PBM binding z-score [6],PBM binding z-score [7],PBM binding z-score [8],PBM binding z-score [9],PBM binding z-score [10],PBM binding z-score [11],PBM binding z-score [12],PBM binding z-score [13],PBM binding z-score [14],PBM binding z-score [15],PBM binding z-score [16],PBM binding z-score [17],PBM binding z-score [18],PBM binding z-score [19],PBM binding z-score [20]
ATCTCTAGGTAACACGTTCAGTGAAAGAGAGGAC,0.359,0.232,0.454,0.113,0.898,0.511,0.99,1.06,0.213,0.803,3.45,3.05,1.75,1.04,0.135,0.0713,0.206,0.208,0.489,0.552
CCTCGGAGGACAAAAGGAGGTCAGAGCTGCCAGA,1.18,2.12,1.26,1.34,-0.602,2.71,0.706,1.21,-0.33,0.651,0.965,1.96,-1.11,-2.13,1.84,2.15,0.144,2.45,0.515,2.39
TCTATCAGGCCAGAGGGTCACTCAAGAGGTACGG,1.28,1.42,-0.272,1.32,0.048,2.51,1.7,2.98,3.16,3,1.69,1.3,-0.288,-0.122,1.01,1.83,0.211,2.39,0.259,2.52
TAGCCTAGGTCAGATCGGTCCAGTATACGCTATA,1.8,0.953,-0.475,0.809,-0.111,1.74,0.543,0.782,-0.239,0.0897,0.702,1.74,-0.14,-0.564,-0.166,2.34,-0.919,0.948,-0.74,2.78
AGAATTAGGTTACCAAAGATCAGGGAAACGCTTG,0.207,4.78,0.162,1.15,-0.0791,2.9,3.46,3.45,1.37,2.53,6.61,6.16,1.54,0.973,1.54,0.000566,0.073,0.336,1,1.25
TCTAGTTGGTCGAAGGTCACACACTCGAAATGCG,2.91,3.2,1.24,3.38,0.802,4.57,7.43,7.58,6.89,7.98,1.87,3.68,1.01,1.13,3.06,3.66,1.06,4.17,1.25,3.51
AGAATGTGGTTATACGTAGATCAGGGAAGAAAGT,0.107,0.271,0.177,0.318,-0.0614,0.259,0.647,0.356,0.568,0.428,-0.104,0.38,1.04,0.755,0.355,0.214,0.82,0.282,0.734,0.0601
CAAACTAGGTCACAGAGGTCAATGTCCGTGCGTA,6.85,6.22,6.83,6.14,1.81,6.32,10,8.44,6.44,8.59,8.72,9.05,4.01,2.12,4.75,6.6,10.6,7.36,2.65,5.17
CCTAGCAGGCCAATCTGGGTCACACAAGGCTTGA,1.88,1.82,-0.247,1.21,-0.968,3.68,3.08,2.68,0.555,2.1,4.53,5.23,0.519,-0.276,0.856,1.56,-0.6,1.86,0.119,1.76
CCGACTGGGGGAAGGTTACCATAACGCACAGCCA,0.719,1.05,0.199,2.11,2.85,1.71,1.63,2.33,0.95,1.37,0.717,2.1,0.867,1.69,0.69,0.63,0.357,0.802,0.511,1
CCGATTGGGGCAGAAAGGTTACCATACCATCCGG,0.261,0.61,-0.352,1.09,-0.598,2.22,2.06,3.83,2.17,3.56,0.436,1.14,-1.01,-0.679,0.221,1.24,-0.318,1.66,-0.348,1.88
TCGAGTAGGTTCGGGGCATTCAGAATGGCGTCGA,-0.238,-0.318,-0.554,-0.184,-1.07,0.187,-0.622,0.0439,0.452,0.234,0.529,-0.193,-0.804,-0.918,-0.546,-0.101,-0.4,-0.0228,-1.08,0.221
AGAACGAGGGTAATGAGTTGATAGCACGGGTGGC,-0.398,-0.272,-0.536,-0.672,-0.615,0.387,1.08,0.119,0.202,0.182,1.74,1.31,-0.702,-0.588,-0.465,0.134,1.17,-0.279,-0.76,0.509
CCGACTGGGGCAGAAAGGTTAACATACCATCCGG,0.257,0.795,0.102,1.32,-1.1,2.45,1.92,2.76,1.1,2.38,1.78,2.39,-0.202,-1.36,1.53,1.19,-0.126,1.95,0.0538,1.98
